# Measured values reported in PMC7862700, “An all-to-all approach to the identification of sequence-specific readers for epigenetic DNA modifications on cytosine”.
# Assays:
# Assay in all cases: DAPPL (digital affinity profiling via proximity ligation, sequencing); 10 mM Tris-HCl pH 7.5, 50 mM NaCl, 1 mM DTT, 4% glycerol, room temperature, 30 min; GST-TFs on glutathione beads, 16-mer random dsDNA library, 0.1% formaldehyde crosslink after washing; high values mean tight binding
# FEV = biological target: T1, FEV (Homo sapiens, UniProt Q99581 1-238); conditions: protein: recombinant; tags: N-terminal GST; dsDNA, one strand shown
# T1 sequence: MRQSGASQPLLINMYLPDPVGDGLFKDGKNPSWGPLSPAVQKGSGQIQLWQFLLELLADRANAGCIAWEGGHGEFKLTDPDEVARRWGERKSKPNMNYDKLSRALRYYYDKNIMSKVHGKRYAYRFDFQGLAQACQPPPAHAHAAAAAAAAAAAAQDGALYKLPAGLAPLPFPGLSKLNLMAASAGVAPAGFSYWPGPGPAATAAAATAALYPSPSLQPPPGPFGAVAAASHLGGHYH
# How it was run: (§1)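 Binding signal is given per hexamer as its read frequency for a factor divided by its frequency in the tag-only sample. GST-fused human transcription factors were expressed in yeast, captured on glutathione beads, barcoded with DNA and pooled with that sample, then incubated with 200 nmole of a 16-mer random double-stranded DNA library in Tris/NaCl/DTT/glycerol buffer for 30 min at room temperature. The pools were then washed, crosslinked, proximity-ligated, amplified by PCR and sequenced on an Illumina NextSeq500.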
# ETV5 = ETV5 (Homo sapiens, UniProt P41161 1-510); conditions: protein: recombinant; tags: N-terminal GST; dsDNA, one strand shown
# ETV5, sequence (P41161 whole entry): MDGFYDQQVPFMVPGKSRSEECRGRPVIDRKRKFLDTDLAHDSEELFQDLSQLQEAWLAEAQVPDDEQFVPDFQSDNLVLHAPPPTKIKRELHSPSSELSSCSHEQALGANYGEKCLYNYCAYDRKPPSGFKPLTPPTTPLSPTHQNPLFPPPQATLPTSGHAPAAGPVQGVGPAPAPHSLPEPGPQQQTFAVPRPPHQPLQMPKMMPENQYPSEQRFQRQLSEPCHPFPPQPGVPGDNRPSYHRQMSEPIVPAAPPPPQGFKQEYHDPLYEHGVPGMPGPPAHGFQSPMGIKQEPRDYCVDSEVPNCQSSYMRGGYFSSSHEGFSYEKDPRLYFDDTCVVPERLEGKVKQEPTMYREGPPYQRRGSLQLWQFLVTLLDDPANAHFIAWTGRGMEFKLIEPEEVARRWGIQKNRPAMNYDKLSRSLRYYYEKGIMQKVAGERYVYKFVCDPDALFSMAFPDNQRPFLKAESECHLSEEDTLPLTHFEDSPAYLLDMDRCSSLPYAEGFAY
# How it was run: as §1
# HSF1 = HSF1 (Homo sapiens, UniProt Q00613 1-529); conditions: protein: recombinant; tags: N-terminal GST; chain copies: 3; dsDNA, one strand shown
# HSF1, sequence (Q00613 whole entry): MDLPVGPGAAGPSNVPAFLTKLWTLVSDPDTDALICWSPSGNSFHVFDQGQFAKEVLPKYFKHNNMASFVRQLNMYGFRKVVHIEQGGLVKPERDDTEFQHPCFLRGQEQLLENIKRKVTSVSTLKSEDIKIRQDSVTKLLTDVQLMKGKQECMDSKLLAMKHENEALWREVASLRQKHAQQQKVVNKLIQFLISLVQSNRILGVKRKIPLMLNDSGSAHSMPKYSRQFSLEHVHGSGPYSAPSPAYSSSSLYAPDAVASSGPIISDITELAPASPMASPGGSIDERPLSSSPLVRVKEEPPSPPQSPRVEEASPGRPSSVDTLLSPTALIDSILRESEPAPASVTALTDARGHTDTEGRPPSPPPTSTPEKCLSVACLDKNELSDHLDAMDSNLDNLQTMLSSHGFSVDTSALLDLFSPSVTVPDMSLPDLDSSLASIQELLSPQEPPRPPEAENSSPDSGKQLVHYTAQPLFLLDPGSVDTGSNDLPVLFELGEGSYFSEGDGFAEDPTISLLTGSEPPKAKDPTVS
# How it was run: as §1
# SPIC = biological target: T2, SPIC (Homo sapiens, UniProt Q8N5J4 1-248); conditions: protein: recombinant; tags: N-terminal GST; dsDNA, one strand shown
# T2 sequence: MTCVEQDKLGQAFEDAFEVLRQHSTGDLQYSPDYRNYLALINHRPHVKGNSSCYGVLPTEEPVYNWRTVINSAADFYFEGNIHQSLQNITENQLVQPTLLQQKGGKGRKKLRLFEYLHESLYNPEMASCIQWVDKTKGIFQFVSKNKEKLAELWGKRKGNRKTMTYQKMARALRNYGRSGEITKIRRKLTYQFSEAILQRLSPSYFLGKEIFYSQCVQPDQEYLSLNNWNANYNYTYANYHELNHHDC
# How it was run: as §1
# ELF4 = ELF4 (Homo sapiens, UniProt Q99607 1-663); conditions: protein: recombinant; tags: N-terminal GST; dsDNA, one strand shown
# ELF4, sequence (Q99607 whole entry): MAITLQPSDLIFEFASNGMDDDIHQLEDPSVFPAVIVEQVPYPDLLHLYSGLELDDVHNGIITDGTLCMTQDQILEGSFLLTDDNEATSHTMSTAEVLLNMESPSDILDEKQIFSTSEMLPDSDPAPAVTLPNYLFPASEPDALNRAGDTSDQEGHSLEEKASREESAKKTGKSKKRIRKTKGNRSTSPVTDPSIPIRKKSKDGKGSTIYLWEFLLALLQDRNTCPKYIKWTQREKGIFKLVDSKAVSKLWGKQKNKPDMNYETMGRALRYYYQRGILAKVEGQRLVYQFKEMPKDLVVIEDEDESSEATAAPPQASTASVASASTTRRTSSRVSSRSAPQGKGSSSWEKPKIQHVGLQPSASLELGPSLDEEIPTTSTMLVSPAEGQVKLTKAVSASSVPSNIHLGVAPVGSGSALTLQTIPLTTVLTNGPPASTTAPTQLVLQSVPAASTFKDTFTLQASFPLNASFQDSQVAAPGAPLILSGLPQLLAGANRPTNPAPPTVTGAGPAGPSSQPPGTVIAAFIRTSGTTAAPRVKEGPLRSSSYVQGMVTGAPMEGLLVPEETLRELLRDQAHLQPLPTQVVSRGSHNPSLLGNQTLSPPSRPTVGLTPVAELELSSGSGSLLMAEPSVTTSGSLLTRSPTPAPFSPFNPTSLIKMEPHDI
# How it was run: as §1
# ELK4 = biological target: T3, ELK4 (Homo sapiens, UniProt P28324-2 1-405); conditions: protein: recombinant; tags: N-terminal GST; dsDNA, one strand shown
# T3 sequence: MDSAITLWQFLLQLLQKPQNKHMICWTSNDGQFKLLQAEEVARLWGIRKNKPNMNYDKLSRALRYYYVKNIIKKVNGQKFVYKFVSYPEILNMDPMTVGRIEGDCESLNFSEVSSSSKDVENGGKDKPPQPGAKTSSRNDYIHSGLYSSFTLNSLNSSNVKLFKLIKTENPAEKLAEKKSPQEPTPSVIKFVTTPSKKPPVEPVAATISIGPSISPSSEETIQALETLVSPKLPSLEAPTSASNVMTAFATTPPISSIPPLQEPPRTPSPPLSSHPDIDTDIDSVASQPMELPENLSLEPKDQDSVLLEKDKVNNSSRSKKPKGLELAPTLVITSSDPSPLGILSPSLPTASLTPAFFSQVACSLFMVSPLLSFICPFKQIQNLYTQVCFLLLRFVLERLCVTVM
# How it was run: as §1
# ETV2 = biological target: T4, ETV2 (Homo sapiens, UniProt O00321 1-342); conditions: protein: recombinant; tags: N-terminal GST; dsDNA, one strand shown
# T4 sequence: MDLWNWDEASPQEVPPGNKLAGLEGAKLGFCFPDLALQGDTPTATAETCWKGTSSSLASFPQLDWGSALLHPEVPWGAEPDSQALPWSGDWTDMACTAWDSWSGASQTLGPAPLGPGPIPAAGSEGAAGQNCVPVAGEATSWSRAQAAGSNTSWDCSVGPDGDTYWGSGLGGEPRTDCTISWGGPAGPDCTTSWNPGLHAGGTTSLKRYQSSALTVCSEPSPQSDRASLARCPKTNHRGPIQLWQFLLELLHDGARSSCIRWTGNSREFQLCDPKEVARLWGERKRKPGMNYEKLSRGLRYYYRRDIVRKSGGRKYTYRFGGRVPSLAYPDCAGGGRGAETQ
# How it was run: as §1
# ELF3 = biological target: T5, ELF3 (Homo sapiens, UniProt P78545 1-371); conditions: protein: recombinant; tags: N-terminal GST; dsDNA, one strand shown
# T5 sequence: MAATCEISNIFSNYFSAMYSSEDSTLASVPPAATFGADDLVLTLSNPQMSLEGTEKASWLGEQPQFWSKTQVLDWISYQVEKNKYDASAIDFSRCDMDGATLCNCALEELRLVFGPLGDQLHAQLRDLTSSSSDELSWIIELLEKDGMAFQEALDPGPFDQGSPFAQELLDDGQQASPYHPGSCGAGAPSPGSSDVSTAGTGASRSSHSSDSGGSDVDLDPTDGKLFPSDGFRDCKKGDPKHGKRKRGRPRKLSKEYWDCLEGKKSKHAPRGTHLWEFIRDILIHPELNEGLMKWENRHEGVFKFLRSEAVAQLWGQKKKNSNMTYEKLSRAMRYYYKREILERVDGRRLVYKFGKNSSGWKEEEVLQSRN
# How it was run: as §1
# CRX = CRX (Homo sapiens, UniProt O43186 1-299); conditions: protein: recombinant; tags: N-terminal GST; dsDNA, one strand shown
# CRX, sequence (O43186 whole entry): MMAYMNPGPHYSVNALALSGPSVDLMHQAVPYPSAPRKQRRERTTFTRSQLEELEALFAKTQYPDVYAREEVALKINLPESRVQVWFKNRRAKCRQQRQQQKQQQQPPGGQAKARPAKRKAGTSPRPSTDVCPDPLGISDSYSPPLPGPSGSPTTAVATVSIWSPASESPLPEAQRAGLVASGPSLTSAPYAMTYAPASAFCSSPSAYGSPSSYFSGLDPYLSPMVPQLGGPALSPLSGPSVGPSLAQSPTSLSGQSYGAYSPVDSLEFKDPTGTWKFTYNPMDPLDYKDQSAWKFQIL
# How it was run: as §1
# ETV1 = ETV1 (Homo sapiens, UniProt P50549 1-477); conditions: protein: recombinant; tags: N-terminal GST; dsDNA, one strand shown
# ETV1, sequence (P50549 whole entry): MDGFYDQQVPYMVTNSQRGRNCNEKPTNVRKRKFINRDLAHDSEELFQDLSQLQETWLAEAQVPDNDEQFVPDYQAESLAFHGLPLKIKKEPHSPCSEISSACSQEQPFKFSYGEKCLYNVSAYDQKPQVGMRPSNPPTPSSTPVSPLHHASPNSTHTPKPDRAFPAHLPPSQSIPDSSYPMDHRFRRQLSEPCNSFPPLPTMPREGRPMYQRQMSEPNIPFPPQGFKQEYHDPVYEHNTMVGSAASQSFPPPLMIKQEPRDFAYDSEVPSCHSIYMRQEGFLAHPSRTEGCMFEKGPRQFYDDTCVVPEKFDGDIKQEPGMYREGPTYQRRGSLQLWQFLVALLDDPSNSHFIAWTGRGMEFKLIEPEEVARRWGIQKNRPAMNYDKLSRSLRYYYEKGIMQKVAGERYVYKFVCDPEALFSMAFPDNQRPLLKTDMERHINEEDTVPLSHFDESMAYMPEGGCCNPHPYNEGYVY
# How it was run: as §1
# ERF = biological target: T6, ERF (Homo sapiens, UniProt P50548 1-548); conditions: protein: recombinant; tags: N-terminal GST; dsDNA, one strand shown
# T6 sequence: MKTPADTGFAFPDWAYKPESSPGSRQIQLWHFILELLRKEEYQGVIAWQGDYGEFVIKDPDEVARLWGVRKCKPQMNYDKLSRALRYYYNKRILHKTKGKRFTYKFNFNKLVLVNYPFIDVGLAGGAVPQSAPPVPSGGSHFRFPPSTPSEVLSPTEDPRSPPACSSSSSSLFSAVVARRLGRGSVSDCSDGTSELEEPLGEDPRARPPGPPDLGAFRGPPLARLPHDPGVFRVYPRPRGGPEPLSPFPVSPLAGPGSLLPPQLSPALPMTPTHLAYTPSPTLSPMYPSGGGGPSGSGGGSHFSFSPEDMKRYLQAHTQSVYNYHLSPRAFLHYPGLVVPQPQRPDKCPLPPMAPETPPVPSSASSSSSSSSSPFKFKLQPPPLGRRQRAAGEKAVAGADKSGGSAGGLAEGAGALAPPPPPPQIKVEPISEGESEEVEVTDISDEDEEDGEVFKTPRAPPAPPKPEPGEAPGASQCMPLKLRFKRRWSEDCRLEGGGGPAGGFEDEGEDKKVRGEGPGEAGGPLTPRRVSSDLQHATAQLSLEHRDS
# How it was run: as §1
# ETV3L = biological target: T7, ETV3L (Homo sapiens, UniProt Q6ZN32 1-361); conditions: protein: recombinant; tags: N-terminal GST; dsDNA, one strand shown
# T7 sequence: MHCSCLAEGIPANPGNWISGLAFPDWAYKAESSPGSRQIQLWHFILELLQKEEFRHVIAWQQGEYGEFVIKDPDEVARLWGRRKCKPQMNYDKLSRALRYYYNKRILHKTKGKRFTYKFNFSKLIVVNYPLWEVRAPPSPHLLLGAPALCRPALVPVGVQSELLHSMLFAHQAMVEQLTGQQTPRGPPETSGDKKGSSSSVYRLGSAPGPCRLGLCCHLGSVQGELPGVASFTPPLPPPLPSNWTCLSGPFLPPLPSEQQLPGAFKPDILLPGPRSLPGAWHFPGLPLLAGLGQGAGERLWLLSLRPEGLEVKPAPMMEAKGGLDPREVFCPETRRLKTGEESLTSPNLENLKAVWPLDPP
# How it was run: as §1
# ETS2 = biological target: T8, ETS2 (Homo sapiens, UniProt P15036 1-469); conditions: protein: recombinant; tags: N-terminal GST; dsDNA, one strand shown
# T8 sequence: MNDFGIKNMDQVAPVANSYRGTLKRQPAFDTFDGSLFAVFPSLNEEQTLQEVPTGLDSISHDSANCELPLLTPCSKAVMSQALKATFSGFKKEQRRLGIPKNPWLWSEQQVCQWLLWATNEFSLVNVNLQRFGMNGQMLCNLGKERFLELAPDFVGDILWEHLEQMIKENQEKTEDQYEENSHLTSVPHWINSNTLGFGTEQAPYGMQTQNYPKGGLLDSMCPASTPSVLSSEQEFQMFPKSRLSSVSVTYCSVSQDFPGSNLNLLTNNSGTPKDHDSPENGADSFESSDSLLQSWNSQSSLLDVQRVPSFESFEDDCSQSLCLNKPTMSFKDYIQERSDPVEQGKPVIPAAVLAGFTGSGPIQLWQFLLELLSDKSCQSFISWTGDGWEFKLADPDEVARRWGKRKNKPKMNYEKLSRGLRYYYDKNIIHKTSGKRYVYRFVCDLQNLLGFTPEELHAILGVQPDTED
# How it was run: as §1
# SPDEF = biological target: T9, SPDEF (Homo sapiens, UniProt O95238 1-335); conditions: protein: recombinant; tags: N-terminal GST; dsDNA, one strand shown
# T9 sequence: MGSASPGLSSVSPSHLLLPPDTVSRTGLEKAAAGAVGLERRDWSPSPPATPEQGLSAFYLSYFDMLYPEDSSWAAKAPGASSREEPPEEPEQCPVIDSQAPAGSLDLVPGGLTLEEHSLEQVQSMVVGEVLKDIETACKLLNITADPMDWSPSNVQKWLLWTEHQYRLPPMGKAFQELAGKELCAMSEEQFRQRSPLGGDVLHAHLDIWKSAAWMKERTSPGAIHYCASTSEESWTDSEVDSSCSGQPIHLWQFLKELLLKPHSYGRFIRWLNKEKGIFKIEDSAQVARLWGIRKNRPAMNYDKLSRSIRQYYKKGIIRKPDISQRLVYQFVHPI
# How it was run: as §1
# ETV7 = biological target: T10, ETV7 (Homo sapiens, UniProt Q9Y603 1-341); conditions: protein: recombinant; tags: N-terminal GST; dsDNA, one strand shown
# T10 sequence: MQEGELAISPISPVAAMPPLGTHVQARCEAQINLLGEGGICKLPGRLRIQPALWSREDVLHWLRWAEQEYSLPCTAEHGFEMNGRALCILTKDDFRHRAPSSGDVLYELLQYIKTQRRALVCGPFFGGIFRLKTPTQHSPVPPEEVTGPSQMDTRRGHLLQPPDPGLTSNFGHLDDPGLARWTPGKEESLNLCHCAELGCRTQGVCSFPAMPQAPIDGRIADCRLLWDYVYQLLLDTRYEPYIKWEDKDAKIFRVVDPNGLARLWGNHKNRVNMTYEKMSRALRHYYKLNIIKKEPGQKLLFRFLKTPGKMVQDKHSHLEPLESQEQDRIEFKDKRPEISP
# How it was run: as §1
# ELF5 = biological target: T11, ELF5 (Homo sapiens, UniProt Q9UKW6-2 1-255); conditions: protein: recombinant; tags: N-terminal GST; dsDNA, one strand shown
# T11 sequence: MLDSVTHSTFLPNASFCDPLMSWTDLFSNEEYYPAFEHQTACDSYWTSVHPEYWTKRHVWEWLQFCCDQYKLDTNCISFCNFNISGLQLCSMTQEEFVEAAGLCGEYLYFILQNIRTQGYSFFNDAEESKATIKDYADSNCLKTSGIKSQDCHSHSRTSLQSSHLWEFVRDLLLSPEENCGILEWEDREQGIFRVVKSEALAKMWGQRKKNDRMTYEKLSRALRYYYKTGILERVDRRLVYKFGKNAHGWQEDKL
# How it was run: as §1
# ETV3 = biological target: T12, ETV3 (Homo sapiens, UniProt P41162-2 1-143); conditions: protein: recombinant; tags: N-terminal GST; dsDNA, one strand shown
# T12 sequence: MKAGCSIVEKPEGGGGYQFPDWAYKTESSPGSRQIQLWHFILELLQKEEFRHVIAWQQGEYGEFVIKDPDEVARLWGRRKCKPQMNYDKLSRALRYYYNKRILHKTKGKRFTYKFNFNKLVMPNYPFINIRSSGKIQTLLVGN
# How it was run: as §1
# ETV6 = ETV6 (Homo sapiens, UniProt P41212 1-452); conditions: protein: recombinant; tags: N-terminal GST; dsDNA, one strand shown
# ETV6, sequence (P41212 whole entry): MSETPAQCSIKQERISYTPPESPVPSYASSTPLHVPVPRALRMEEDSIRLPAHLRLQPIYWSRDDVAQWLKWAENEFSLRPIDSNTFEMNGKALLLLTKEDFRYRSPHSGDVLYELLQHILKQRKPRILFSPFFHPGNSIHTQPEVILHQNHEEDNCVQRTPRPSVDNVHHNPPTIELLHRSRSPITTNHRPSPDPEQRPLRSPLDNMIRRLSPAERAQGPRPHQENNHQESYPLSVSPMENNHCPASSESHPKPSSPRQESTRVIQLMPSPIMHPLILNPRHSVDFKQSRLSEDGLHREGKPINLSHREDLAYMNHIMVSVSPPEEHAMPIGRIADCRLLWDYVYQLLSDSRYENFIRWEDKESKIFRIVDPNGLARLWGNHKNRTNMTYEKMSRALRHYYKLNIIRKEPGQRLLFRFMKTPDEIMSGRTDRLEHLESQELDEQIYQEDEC
# How it was run: as §1
sequence,measurement,setting,value
GCTCAT,binding signal,FEV,"1.2 fold enrichment (6-mer frequency, TF over GST control)"
same,binding signal,ETV5,"1.19 fold enrichment (6-mer frequency, TF over GST control)"
same,binding signal,HSF1,"1.15 fold enrichment (6-mer frequency, TF over GST control)"
same,binding signal,SPIC,"1.32 fold enrichment (6-mer frequency, TF over GST control)"
same,binding signal,ELF4,"1.18 fold enrichment (6-mer frequency, TF over GST control)"
same,binding signal,ELK4,"1.3 fold enrichment (6-mer frequency, TF over GST control)"
same,binding signal,ETV2,"1.39 fold enrichment (6-mer frequency, TF over GST control)"
same,binding signal,ELF3,"1.34 fold enrichment (6-mer frequency, TF over GST control)"
same,binding signal,CRX,"1.35 fold enrichment (6-mer frequency, TF over GST control)"
same,binding signal,ETV1,"1.22 fold enrichment (6-mer frequency, TF over GST control)"
same,binding signal,ERF,"1.31 fold enrichment (6-mer frequency, TF over GST control)"
same,binding signal,ETV3L,"1.19 fold enrichment (6-mer frequency, TF over GST control)"
same,binding signal,ETS2,"1.26 fold enrichment (6-mer frequency, TF over GST control)"
same,binding signal,SPDEF,"1.12 fold enrichment (6-mer frequency, TF over GST control)"
same,binding signal,ETV7,"1.23 fold enrichment (6-mer frequency, TF over GST control)"
same,binding signal,ELF5,"1.19 fold enrichment (6-mer frequency, TF over GST control)"
same,binding signal,ETV3,"1.15 fold enrichment (6-mer frequency, TF over GST control)"
same,binding signal,ETV6,"1.21 fold enrichment (6-mer frequency, TF over GST control)"
